± gives the standard deviation. In all, about 6,600 sequences were measured (“pre-steady-state target cleavage rate”: median about 0.07, highest 2% from about 0.72 on). The entries come from a sample that favours the highest values as a whole.
tested on: MIWI (PIWIL1) piRISC loaded with Kctd7 piRNA (30 nt); test: pre-steady-state target cleavage rate (min^-1); MIWI and MILI are mouse PIWI proteins and EfPiwi is from a freshwater sponge; tags in brackets are library labels; higher = faster piRNA-guided slicing of the target; conditions: guide: Kctd7 piRNA 5'p-UGUUAAUCUCUCAGAGAAGGUGACAGUGAU; auxiliary factor: 500 nM mouse GTSF1
Procedure: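 Cleave-'n-Seq: a library of target RNAs (target site embedded in constant flanks, ACAGCATTCCGCGTTAGTGATATCCG... 5' flank; DNA-blocked outside the site) at 0.1 nM was incubated with 1 nM active mouse MILI or MIWI piRISC (synthetic 5'-monophosphorylated piRNA guide) with or without 500 nM mouse GTSF1 at 33 °C for 1 min to 16 h. Uncleaved targets were sequenced and normalised to non-target controls, and the pooled three trials were fitted to a burst-and-steady-state model to give the pre-steady-state cleavage rate (min^-1; k3 is constrained to at most 1e-4). Sequence is the target site only; target names encode pairing extent (gX:gY) and contiguous / 1-mismatch / 2-mismatch / bulge geometry. Fits with R² ≤ 0 are excluded.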

Sequence	pre-steady-state target cleavage rate
UAGUCUCUCACCUUCUGUGAGAGAUUAACA	0.00482 ± 0.0046
UAGACUGUCACCUUUUCUGAGAGAUUAACA	0.732 ± 0.034
AUCACUGUCACCUGUCUCUGAGAGAUUAACA	0.651 ± 0.038
UUCACUCAGACCUUCUCUGAGAGAUUAUGA	0.0052 ± 0.0036
UAGUCUGUCACCUUCUCUGAGUGAUUAUCA	0.015 ± 0.0044
UAGUGACACACCUUCACUGAGACAUUAACA	0.17 ± 0.029
UACAGUGUCACCUUCUCUGAGAGAUUAACA	0.663 ± 0.034
AUCACUGUCACCUUCAUCUGAGAGAUUAACA	0.275 ± 0.053
UACACUGUGACCUUGUCUGAGAGAUUAACA	0.0711 ± 0.013
UAGUGUGUCACCUACUCUGAGAGAUUAACA	0.598 ± 0.054
UUCUCUGUGACCUUCUCUGAGAGAUUAACA	0.491 ± 0.023
UAGUGUCUCACCUUCACUGAGAGAUUAACA	0.276 ± 0.019
UUGUGUGUCACCUUCUCUGAGAGAUUAACA	0.571 ± 0.025
UAGUCUGUCACCAUCUCUGAGAGAUUAUGA	0.021 ± 0.0082
UAGUGACAGUCCUUACUCUGAGAGAUUAACA	0.0326 ± 0.0043
UUCAGCUGUCACCUUCUCUGAGAGAUUAACA	0.681 ± 0.037
UAGUGACUCACCUUCUCUGUGACAUUAACA	0.0765 ± 0.0076
UAGACUGUCACCUUCUCUGAGGGAUUAACA	0.741 ± 0.051
UUCACUGUCACCUUCUCUGAGAGAAUUAACA	0.641 ± 0.098
UACACUGACACCUUCUCUGAGAGAUUUUGA	0.0697 ± 0.019
AUCACUGUCACCUCCUCUGAGAGAUUAACA	0.802 ± 0.033
UACACUGUCAACUUCUCUGAGAGAUUAACA	0.796 ± 0.035
AUCACUGUCACAUUCUCUGAGAGAUUAACA	0.799 ± 0.035
UUCACUGUACACCUUCUCUGAGAGAUUAACA	0.655 ± 0.033
UAGUGUGUCACCAUCUCUGACAGAUUAACA	0.222 ± 0.021

Sequence	pre-steady-state target cleavage rate
UUCACUGUCACCAUUCUCUGAGAGAUUAACA	0.725 ± 0.029
UUCACUGUCACCAUCUCUGAGAGAUUAACA	0.738 ± 0.029
UUCACUGUCGCCUUCUCUGAGAGAUUAACA	0.665 ± 0.043
UAGUCUAGUCACCUUCUCUGAGAGAUUAACA	0.67 ± 0.035
UUCACUGUCACCUUCUCUGUGAGAUUAUCA	0.106 ± 0.025
AUCACUCUCACCUUCUCUGAGAGAUUAACA	0.551 ± 0.029
UAGUGACAGUGCUUCGCUGAGAGAUUAACA	0.00389 ± 0.0031
UACACUGUCACCUUCACUGAGAGUUUAACA	0.356 ± 0.081
UAGUGACUCACCUUCUCUGAGAGAUAUACA	0.143 ± 0.019
UAGUGACACACCUUCUCAGAGUGAUUAACA	0.00558 ± 0.0037
UUCACUGUCACCAUCUCUGAGAGAUUAAGA	0.134 ± 0.025
UACACUGUCACCGUUCUCUGAGAGAUUAACA	0.586 ± 0.03
UUGACUGUCACGUUCUCUGAGAGAUUAACA	0.711 ± 0.037
UAGACUGUCACCUUGUCUGAGAGAUUUUGA	0.234 ± 0.066
UAGACUGUCACGUUCUCUGAGUGAUUAACA	0.00628 ± 0.0015
UAGUGACAGUCCUUCUCAGAGAGUUUAACA	0.0044 ± 0.0027
UUCACUGUCACCUAGUCUGAGAGAUUUUGA	0.111 ± 0.03
UAGUGUGUCACCUUCUCUGAGACAUAAACA	0.0331 ± 0.0077
UAGUGUGUCACCUUCUCUGAGUGAUUAUCA	0.00944 ± 0.0044
AACUCUGUCACCUUCUCUGAGAGAUUAACA	0.715 ± 0.034
UAGUGACACACCUUCUCUGAAAGAUUAACA	0.384 ± 0.029
UAGAGUGUCACCAUCUCUGAGAGAUUAACA	0.741 ± 0.045
UAGUGACAGACCUUCUCUGUGACAUUAACA	0.00672 ± 0.0033
AAUCACUGUCACCUUCUCUGAGAGAUUAACA	0.81 ± 0.043
UAGACUGUCACCUUCUCUGAGAGAUUAACG [g2:g27:cont:t1G]	0.674 ± 0.034

Sequence	pre-steady-state target cleavage rate
UAGUGACAGUCCUUCUCUGAGAGAUUAAACA	0.0368 ± 0.0052
UUCACUGUCACCUUGUCUGAGAGAUUUACA	0.671 ± 0.12
UUAACUGUCACCUUCUCUGAGAGAUUAACA	0.581 ± 0.022
AUCACUGUCACCAUCUCUGAGAGAUUAAGA	0.184 ± 0.032
UAGUGACAGUGCUUCUCUGAGAGUUUAACA	0.00896 ± 0.0024
AUCACUGUCACCAUUCUCUGAGAGAUUAACA	0.741 ± 0.036
UAGUGACACACCUUCACUGAGAGAAUAACA	0.0335 ± 0.0091
AUCACUGUCUGCUUCUCUGAGAGAUUAACA	0.74 ± 0.042
UACACUGUCACCUUCUCUGUCAGAUUAACA	0.0245 ± 0.008
UAGACAGUGACCUUCUCUGAGAGAUUAACA	0.554 ± 0.033
UAGACUGUCACCUUCUCUGAGAGAUAAUGA	0.00696 ± 0.0033
AUCACUGUCACCUUCUCUGAGAGAUUAAUCA	0.381 ± 0.04
ACACUGUCACCUUCUCUGAGAGAUUAACA	0.772 ± 0.044
UACUCUGUCACCUUCUGUGAGAGAUUAACA	0.533 ± 0.025
AUCACUGUCACCUUGUCUGAGAGAUAAACA	0.552 ± 0.085
AACACUGUCACCUUCUCUGAGAGAUUAAGA	0.189 ± 0.026
UUCAACUGUCACCUUCUCUGAGAGAUUAACA	0.733 ± 0.039
UUCUCUGUCACCUUCUCUGAGAGAUAUUGA	0.0992 ± 0.024
UUGCACUGUCACCUUCUCUGAGAGAUUAACA	0.781 ± 0.045
UUCACUCGUCACCUUCUCUGAGAGAUUAACA	0.78 ± 0.042
UAGUCUGUCACCUUCUGUGAGAGAUAAACA	0.0539 ± 0.0081
UAGUGACUGACCUUCUCUGAGAGAUUAACA	0.363 ± 0.037
UAGACUGUCACUCUUCUCUGAGAGAUUAACA	0.457 ± 0.032

Reference: the supplement of paper PMC10338343
